According to PubChem BioAssay (NCI):
Compounds without any hit were thinned out: in the full panel of roughly 83,000, 20% have a hit.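 The test compound was applied at a single concentration to cells in 96-well plates for 48 hours, and percent growth was recorded.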 A number with no mark means an inactive call. Active and inactive are the calls of the source. The calls were made as follows: active = growth percent below 10; inactive = the rest.

Experiments:
Test in all cases: NCI-60 one-dose screen, 48 h (100 = growth as untreated, 0 = no growth, -100 = all killed)
[1] = system: NCI-H23 lung; conditions: 10 µM unless noted
[2] = system: NCI-H226 lung; conditions: 10 µM unless noted
[3] = system: NCI-H322M lung; conditions: 10 µM unless noted
[4] = system: HOP-62 NSCLC; conditions: 10 µM unless noted
[5] = system: HOP-92 NSCLC; conditions: 10 µM
[6] = system: A549/ATCC NSCLC; conditions: 10 µM unless noted
[7] = system: 786-0 renal; conditions: 10 µM unless noted
[8] = system: DU-145 prostate; conditions: 10 µM unless noted
[9] = system: K-562 leukemia; conditions: 10 µM unless noted
[10] = system: MALME-3M melanoma; conditions: 10 µM unless noted
[11] = system: MDA-MB-231 breast; conditions: 10 µM unless noted
[12] = system: RXF 393 renal; conditions: 10 µM unless noted
[13] = system: SF-268 CNS; conditions: 10 µM unless noted
[14] = system: UACC-257 melanoma; conditions: 10 µM unless noted
[15] = system: M14 melanoma; conditions: 10 µM unless noted
[16] = system: NCI-H460 lung; conditions: 10 µM unless noted
[17] = system: NCI-H522 lung; conditions: 10 µM
[18] = system: COLO 205 colon; conditions: 10 µM unless noted
[19] = system: SF-295 CNS; conditions: 10 µM unless noted
[20] = system: SF-539 CNS; conditions: 10 µM unless noted

Structure (SMILES)	growth [1]	growth [2] [%]	growth [3]	growth [4]	growth [5]	growth [6]	growth [7]	growth [8]	growth [9]	growth [10]	growth [11]	growth [12]	growth [13] [%]	growth [14] [%]	growth [15]	growth [16] [%]	growth [17]	growth [18]	growth [19]	growth [20]
O=C1CSC(c2ccccc2Cl)N1c1nnc(-c2ccncc2)o1 (stereo not given)	85.9%	93.9	105%	90.2%	95.9%	101%	93.6%	106%	104%	120%	97.7%	101%	99.5	98.2	96.8%					
COc1cc(OC)c2c(=O)cc(-c3ccccc3)oc2c1	106%	101	93.2%		54.9%	96.7%	49%	111%	98.4%	97.2%	97%	99.8%	104	97.8		104	82.8%	117%	93.8%	108%
COC(=O)C(Cc1cnc[nH]1)N1CC(=O)N2[C@@H](c3ccccc3)SC[C@H]2C1=O (stereo not given in full)	100%	143	112%	114%		96.4%	107%	117%	106%	108%	116%	193%	104	96.7	101%			124%	93.5%	105%
CC(=O)OCC(=O)[C@@]1(O)[C@H](C)C[C@H]2[C@@H]3C=C(C)C4=Cc5c(cnn5-c5ccc(F)cc5)C[C@]4(C)[C@H]3[C@@H](O)C[C@@]21C	-28.2% (active)	59.9	49.9%	-11.8% (active)		16.7%	-26.5% (active)	13.9%	12.6%	61.8%	53.1%	-12.3% (active)	34.2	49.8	32.6%		-23.7% (active)	-39.2% (active)	-32.2% (active)	-39.6% (active)
COc1ccc(/C=C2\CCCC3=C2N=C2SC=NN2C3c2ccc(OC)c(OC)c2)cc1OC (stereo not given)	39.7%	45.3	38.3%	35.3%		31.9%	70.2%	24.9%	26.9%		55.2%	50.4%	41.6	54.6	47.5%			22.7%	46.1%	37.4%
COC(=O)c1cc(Nc2ccc(O)c3c2C(=O)c2c([N+](=O)[O-])ccc(O)c2C3=O)cc(C(=O)OC)c1	-20.3% (active)	82.5	-2.32% (active)	72.8%		-50.2% (active)	88.7%	-59.1% (active)	72.9%	-51.1% (active)	90.4%	51.9%	55.1	12.1	-66.5% (active)			12%		84%
CCCC(=O)NNc1[nH]c(-c2ccc(OC)cc2)cc1C(=O)OCC	95.4%	104	35.2%		72.9%	110%	96.6%	104%	49.1%	52%	87.4%	107%	118	105		120	91.1%	1.42% (active)	93.7%	92.7%
CC(C)(C)c1cc(C[P+](c2ccc(Cl)cc2)(c2ccc(Cl)cc2)c2ccc(Cl)cc2)cc(C(C)(C)C)c1O	86.5%	90.6	86.1%	98.9%			99.1%	108%	32.4%	37.4%	102%	68%	99.1		106%			50.4%	91.9%	105%
CC1(C)CC(=O)C2=C(C1)Oc1nc(N)c(C#N)c(N)c1C2c1ccc(F)cc1 (stereo not given)	133%	106	123%		76.4%	110%	94.2%	95.7%	85.9%	117%	88.7%	-1.27% (active)	117	94.8		117	146%	127%	110%	86.9%
CCCCCCN(CCCCCC)CCC(=O)Nc1ccc(S(=O)(=O)c2ccc(NC(=O)CCN(CCCCCC)CCCCCC)cc2)cc1	84.3%	78.6	75.3%	76.8%	69.4%	94.1%	90.5%	95.4%	7.37% (active)	96%	61%	83.3%	80.1	99.8	88.9%			74.1%	100%	94.7%
CCCCCC(=C/c1ccccc1)/C=N/N=C(N)N	44.6%	66	20.3%	-4.74% (active)			-65.4% (active)		5.26% (active)	37%		-31.3% (active)			-64.5% (active)		-65.3% (active)	-93.9% (active)	-64.3% (active)	45.5%
Cc1ccc(C(=O)C(Br)C(Br)c2ccccc2)cc1 (stereo not given)	114%	92.8	95%	115%			99.4%	85.9%	50.9%	88.3%	99.9%	79.3%	95.7		101%			52.8%	97.9%	100%
COc1cc(N)c2nccc(C)c2c1OC	115%	101	106%		81.7%	117%	103%	100%	92.1%	95.8%	91.2%	-4.59% (active)	114	92.5		112	133%	116%	116%	82%
Cc1c([C@H](C(Cl)Cl)[C@H](O)[C@H]2C[C@H](C)C(=O)O2)ccc2c1C(=O)[C@H]1[C@H]2C[C@@H](Br)[C@@]23O[C@@H](CO[C@H]2O)CC13C (stereo not given in full)	20.3%	42.9	33.1%	49.8%	69.2%	-1.06% (active)	40.1%	-34.9% (active)	7.69% (active)	77.9%	4.9% (active)	15.5%	33	61.9	33.2%					
CC(=O)N(N=O)c1ccc([N+](=O)[O-])cc1Cl	34%	68.3	74.3%	97%	31.6%	61.7%	74.1%	82.2%	49.5%	58.9%	58.9%	83.9%	78.5	45.4	64.6%			97.6%	66.9%	72.7%
NC(N)=Nc1ccc(/C=C2\C=Cc3ccccc32)cc1	69.9%	74.6	70.5%		9.95% (active)	78.6%	67.3%	80.9%	13.6%	88.8%	42.4%	63.7%	64.5	77.5	73.4%	63.5	42.7%	-77.9% (active)	80.6%	81.3%
COc1ccc(-n2nnnc2-c2cn[nH]c2C(F)(F)F)cc1	128%	91	105%		91.8%	104%	106%	101%	87.2%	107%	83.4%	-6.74% (active)	109	93.7		110	79.3%	96.8%	88.3%	89.6%
